Among all 360,000 compounds or so, about 4,500 (1.2%) were called active. The full list was thinned out, with actives kept by preference. Values without a mark were called inactive. No stated cut-off is given here; in the data, active means inhibition above about 30%; inactive means the rest.

This assay is described as follows: inhibition of GDH and TPI enzymes – biochemical, absorbance, full deck, artefact control for M. tuberculosis FBA inhibitor project, primary screen (AID 588335).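 Further: 0% = DMSO wells and 100% = wells lacking the enzyme.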 The conditions noted are these: GDH-TPI coupled enzyme counterscreen, NADH absorbance; at 4.8 µM; stronger effect = higher value. A general note: Counterscreens check selectivity or assay interference.
Take `C=CCN1C(=O)C(Cc2cccc(Cl)c2)S/C1=N/N=C/c1ccco1` (configuration not stated): the inhibition is 17.9%. Turning to `CCN(CC)C(=O)C1CCCN(Cc2cccc(Cl)c2)C1` (configuration not stated), the inhibition is 11.3%.

Turning to `COc1ccc(S(=O)(=O)N2CCCC2CNC(=O)C(=O)NC2CC2)cc1` (configuration not stated), the inhibition was -18%. With `CC(CNS(=O)(=O)c1ccc(Br)cc1)CN(C)C` (configuration not stated), the inhibition is -2.58%. Take `CCCn1c(=S)[nH]c2ccc(C(F)(F)F)cc21`: the inhibition is 2.44%. Consider `CCCN(C(=O)CSc1nnc(N)s1)c1c(N)n(Cc2ccccc2)c(=O)[nH]c1=O`, for which the inhibition is 2.63%. `COc1ccc(-c2ccc(Nc3ccc(S(=O)(=O)N4CCCC4)cc3)nn2)cc1OC`: the inhibition is 50.4% (active).

For `Cc1ccc(S(=O)(=O)N(NC2=NS(=O)(=O)c3ccccc32)C(=O)c2ccccc2)cc1`, the inhibition is 4.78%.

Regarding `COc1ccccc1CCNC(=O)CN1C(=O)NC2(CCCC2)C1=O`, the inhibition was 7.91%.

Consider `CC(C)(C)OC(=O)N/N=C/c1ccc(C(=O)O)cc1`, for which the inhibition was -4.41%.

Take `Cc1cc(N(C)C)cc(C)[n+]1[O-]`: the inhibition was -1.57%.

On to `CC1CCN(C(=O)c2ccc(S(=O)(=O)Cc3cc(F)ccc3F)c([N+](=O)[O-])c2)CC1`, for which the inhibition was 2.21%. For `O=C(c1ccco1)N1CCN(Cc2cccc(C(F)(F)F)c2)CC1` the value was -0.77%; for `N#Cc1ccc(Cn2cc(C(=O)c3ccco3)c3ccccc32)cc1`, 31.5% (active). With `COc1cc(/C=C/C(=O)Nc2ccc(OC)c(S(=O)(=O)N3CCOCC3)c2)ccc1OCC#N`, the inhibition was 34.9% (active). `Cc1ccc(N2CCN(S(=O)(=O)N(C)C)CC2)cc1Cl`: the inhibition was 8.64%. Take `O=C(CN1C(=O)/C(=C/c2ccccc2F)Sc2ccccc21)NCc1cccnc1`: the inhibition was 12.4%. Turning to `COc1ccc(OC)c(/C=N/NC(=O)c2ccc[n+](CC(=O)c3ccccc3)c2)c1`, the inhibition is 11.2%. Regarding `CCCn1nc(NS(=O)(=O)c2ccc(F)cc2)c2cc3ccccc3nc21`, the inhibition is 6.9%.

In the case of `N#CCCCn1c(O)c(N=NC(=O)C(O)c2ccccc2)c2ccccc21` (configuration not stated), the inhibition is 42% (active). For the molecule `C[C@@H]1O[C@@H](OC[C@H]2O[C@@H](Oc3c(-c4ccc(O)cc4)oc4cc(O)cc(O)c4c3=O)[C@H](O)[C@@H](O)[C@@H]2O)[C@H](O)[C@H](O)[C@H]1O`, the inhibition is 17.6%. Take `O=C(CN1C(=O)NC2(CCCC2)C1=O)OCCOc1ccc(F)cc1`: the inhibition is -5.15%. Turning to `CC(C)(C)C(=O)c1cnc(Nc2ccccc2)s1`, the inhibition is 35.6% (active). As for `CC(C)n1c(SCC(=O)Nc2ccccc2N2CCCCC2)nc2c1c(=O)n(C)c(=O)n2C`, the inhibition was 2.5%. For `Cc1ccc(C(=O)N/C(=C/c2cccnc2)C(=O)O)cc1` the value was 1.45%; for `Cc1ccc(C(=O)NCC(c2cccs2)N(C)C)cc1S(=O)(=O)N1CCOCC1` (configuration not stated), 3.9%. In the case of `O=C(Cn1cc(/C=N/NC(=O)c2cccc(C(F)(F)F)c2)c2ccccc21)Nc1ccc(F)cc1`, the inhibition was 9.15%. With `COc1ccc([C@H]2CC(=O)C=C(c3ccc(C)cc3)C2)cc1`, the inhibition was 13.4%.

`C=CCc1cccc2cc(C(=O)OCC)c(=O)oc12`: the inhibition was 10.2%. For `CCOC(=O)c1sc(NC(=O)C(CC)Sc2nccn2C)nc1C` (configuration not stated), the inhibition is 10.2%. For `O=C(/C=C/c1ccc2c(c1)OCCO2)c1ccc(O)cc1` the value was 37.5% (active). For the molecule `COCCN1C(=O)C(=O)/C(=C(/O)c2ccc(S(=O)(=O)N3CCOCC3)cc2)C1c1ccc(OC)c(OC)c1` (configuration not stated), the inhibition was 9.09%.

Take `COc1ccc(C2/C(=C(/O)c3ccc(OC(C)C)cc3)C(=O)C(=O)N2CCCN2CCOCC2)cc1` (configuration not stated): the inhibition is 11.5%. Consider `Cc1cc(=O)oc2c3c(cc(OCC(=O)NCCC(=O)N[C@@H](C)C(=O)O)c12)OC(C)(C)CC3`, for which the inhibition was 15.1%. For `CC(NC(=O)C(=O)N/N=C/c1ccc(Cl)cc1)c1ccccc1` (configuration not stated) the value was -6.35%. For `Cc1ccccc1C(=O)Nc1ccccc1Sc1ccccc1` the value was -10.9%; for `O=C1C2C3C=CC(C4CC34)C2C(=O)N1/N=C/c1ccc(-c2ccccc2[N+](=O)[O-])o1` (configuration not stated), 50.6% (active). In the case of `CC(C)c1cc(C(=O)O)n[nH]1`, the inhibition is 8.57%. In the case of `COc1ccc(-c2ccc(OC(=O)NC3CCS(=O)(=O)C3)cc2)cc1` (configuration not stated), the inhibition was -7.23%. Consider `Cc1cc(=O)[nH]c(N/N=C/c2c(C)nn(-c3ccccc3Cl)c2Cl)n1`, for which the inhibition was 3.41%. For the molecule `COc1ccc(CN(C)C(C)C(=O)NC2CCCc3ccccc32)cc1` (configuration not stated), the inhibition is -4.42%. For `COc1ccc2sc(-c3ccccc3OC)c(-c3ccc(OCCN4CCCC4)cc3)c2c1` the value was 8.81%; for `Cc1ccccc1N1CC(c2nc3ccccc3[nH]2)CC1=O` (configuration not stated), 2.42%; for `COc1ccc(OC)c(/C=N/NC(=O)CSc2nnc(C)n2-c2ccccc2)c1`, 30.2%. As to `Cc1ccc(NC(=O)C(=O)NCc2ccco2)c(C)c1`, the inhibition was 2.52%.

Consider `NC1=NC(=O)S/C1=C\c1ccc(O)cc1`, for which the inhibition is 15.8%. For the molecule `COCCN(C(=O)c1ccccc1F)c1c(N)n(Cc2ccccc2)c(=O)[nH]c1=O`, the inhibition was -6.6%.

As to `O=C(CNCc1cccs1)Nc1cc(S(=O)(=O)N2CCCC2)ccc1Cl`, the inhibition was 2.39%.

Take `O=C(NCCCO)/C(=C\C=C\c1ccccc1)NC(=O)c1ccccc1Cl`: the inhibition is 34.7% (active). Consider `NC(=O)Cn1cc(C(=O)c2ccccc2F)c2ccccc21`, for which the inhibition was 1.25%. With `O=C(N/N=C/c1ccc2c(c1)OCO2)c1ccc(Cn2cc([N+](=O)[O-])cn2)o1`, the inhibition is 43.3% (active). For `COc1cc(/C=C(/NC(=O)c2ccccc2)C(=O)Nc2cccc(O)c2)c([N+](=O)[O-])cc1OC` the value was 11.6%.

In the case of `CCNC(=S)N(CCN(CC)CC)Cc1cc2cc3c(cc2[nH]c1=O)OCO3`, the inhibition was 40.6% (active). In the case of `CC(C)(C)c1cc[n+](-c2[nH]c(=O)sc2/C=N/N=C(\[O-])c2ccccc2)cc1`, the inhibition is 32.8% (active). Take `C=C1C2C[C@H](O)C(C)(C)[C@@]2(O)[C@H](O)C[C@]23C[C@@](C)(O)[C@H](CC[C@H]12)[C@H]3O` (some centres not stated): the inhibition was 5.18%. In the case of `CCn1c(NC(=O)c2ccccc2)c(-c2cccs2)c(=O)c2ccccc21`, the inhibition was 32% (active).

With `CC(C)c1cc(C(=O)N/N=C/C(Br)=C/c2ccccc2)n[nH]1`, the inhibition was 36.9% (active).

Broadly, the inhibition is the change of the read-out against control, counted positive when it falls.

Source of the values: PubChem BioAssay AID588335 (The Scripps Research Institute Molecular Screening Center, 2011).
